# PubChem BioAssay (NCI)
# Compounds without any hit were thinned out: in the full panel of roughly 79,000, 15% have a hit. A number with no mark means an inactive call. Active and inactive are the calls of the source. No stated cut-off is given here; in the data, active means growth inhibition above about 70%; inactive means the rest.
# Tests used:
# [1] = NCI Yeast Anticancer Drug Screen. Data for the rad52 strain (AID 147);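 further: 0% = growth of vehicle-treated control cultures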; conditions: S. cerevisiae rad52 mutant growth inhibition, stronger effect = higher value
# Method in brief: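 Growth of repair-deficient yeast cells was compared between compound-treated and vehicle-treated cultures to give percent inhibition.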
# [2] = NCI Yeast Anticancer Drug Screen. Data for the wt1 strain (AID 149);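 further: 0% = growth of vehicle-treated wt1 cultures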; conditions: S. cerevisiae wt1 strain (SPY 50644) growth inhibition, stronger effect = higher value
# Method in brief: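 Growth inhibition read against vehicle controls after compound exposure of the wt1 yeast strain.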
# [3] = NCI Yeast Anticancer Drug Screen. Data for the rad50EPP+ strain (AID 151);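 further: 0% = growth of vehicle-treated control cultures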; conditions: S. cerevisiae rad50 mutant strain, stronger effect = higher value
# Method in brief: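 Measured: growth inhibition of rad50EPP+ yeast. Reference: vehicle-treated controls. Screen uses strains with defined genetic alterations in DNA damage repair or cell cycle control.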
# [4] = NCI Yeast Anticancer Drug Screen. Data for the mgt1 strain (AID 153); conditions: S. cerevisiae mgt1 mutant growth inhibition, stronger effect = higher value
# Method in brief: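 Compounds were applied to mgt1 mutant yeast, and growth was then compared against vehicle-treated control cultures to give percent inhibition.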
# [5] = NCI Yeast Anticancer Drug Screen. Data for the rad50 strain (AID 155);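 further: 0% = growth of vehicle-only cultures of the same strain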; conditions: S. cerevisiae rad50 strain growth inhibition, stronger effect = higher value
# Method in brief: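 Readout: growth inhibition relative to vehicle-treated cultures. Compound exposure was carried out in a genetically defined yeast strain deficient in DNA damage repair.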
# [6] = NCI Yeast Anticancer Drug Screen. Data for the mec2-1 strain (AID 157); conditions: S. cerevisiae mec2-1 strain, stronger effect = higher value
# Method in brief: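 Compounds were applied to mec2-1 yeast cells. Their growth was then compared with that of vehicle-treated cultures to give growth inhibition.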
# [7] = NCI Yeast Anticancer Drug Screen. Data for the rad14 strain (AID 159);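 further: 0% = growth of vehicle-treated control cultures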; conditions: S. cerevisiae rad14 strain growth inhibition, stronger effect = higher value
# Method in brief: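 Growth inhibition vs vehicle controls; genetically altered yeast strain (DNA damage repair defect) treated with test compounds.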
# [8] = NCI Yeast Anticancer Drug Screen. Data for the sgs1 mgt1 strain (AID 161);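 further: 0% = growth of cultures given vehicle only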; conditions: S. cerevisiae sgs1 mgt1 strain, stronger effect = higher value
# Method in brief: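 Growth of a repair-deficient yeast mutant was monitored after compound treatment and expressed as inhibition relative to vehicle-treated cultures.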
# [9] = NCI Yeast Anticancer Drug Screen. Data for the CLN2oe strain (AID 163);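 further: 0% = growth of vehicle-only control cultures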; conditions: S. cerevisiae CLN2oe strain, stronger effect = higher value
# Method in brief: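 Cells of an engineered yeast line with disturbed cell-cycle regulation are treated with compound. Inhibition of growth is then calculated relative to the vehicle-treated reference.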
# [10] = NCI Yeast Anticancer Drug Screen. Data for the cln2 rad14 strain (AID 165);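 further: 0% = growth equal to vehicle treated cultures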; conditions: S. cerevisiae cln2 rad14 strain, stronger effect = higher value
# Method in brief: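 Strain: cln2 rad14 yeast, altered in cell cycle control and DNA damage repair. Read-out: growth inhibition vs vehicle.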
# [11] = NCI Yeast Anticancer Drug Screen. Data for the bub3 strain (AID 167); conditions: S. cerevisiae bub3 mutant strain, stronger effect = higher value
# Method in brief: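 Readout: yeast growth inhibition, expressed relative to vehicle-only wells. The test organism is a mutant strain from a panel with lesions in DNA repair or checkpoint genes.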
# [12] = NCI Yeast Anticancer Drug Screen. Data for the wt2 strain (AID 169);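 further: 0% = growth of vehicle-treated yeast cultures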; conditions: S. cerevisiae wt2 strain growth inhibition, stronger effect = higher value
# Method in brief: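 Growth of compound-treated yeast is measured and expressed as inhibition relative to vehicle-only controls.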
# [13] = NCI Yeast Anticancer Drug Screen. Data for the mlh1 strain (AID 171);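 further: 0% = growth of vehicle-treated control cultures of the same strain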; conditions: S. cerevisiae mlh1 strain growth inhibition, stronger effect = higher value
# Method in brief: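 Test agents were incubated with yeast bearing a defined DNA damage repair or cell cycle control alteration; values are growth inhibition normalised to vehicle-treated cultures.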
# [14] = NCI Yeast Anticancer Drug Screen. Data for the sgs1 strain (AID 173);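 further: 0% = growth of vehicle-only control cultures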; conditions: S. cerevisiae sgs1 mutant, stronger effect = higher value
# Method in brief: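 Strain with an altered DNA repair or cell cycle pathway exposed to compound. Growth then measured. Value = inhibition versus vehicle control.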
# [15] = NCI Yeast Anticancer Drug Screen. Data for the mlh1 rad18 strain (AID 175); conditions: S. cerevisiae mlh1 rad18 strain growth inhibition, stronger effect = higher value
# Method in brief: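 A repair-deficient yeast strain is exposed to test compound, and growth is scored relative to vehicle-treated controls.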
# [16] = NCI Yeast Anticancer Drug Screen. Data for the rad18 strain (AID 177); conditions: S. cerevisiae rad18 mutant growth inhibition, stronger effect = higher value
# Method in brief: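 DNA-repair-defective yeast; compound treatment; growth inhibition scored against vehicle.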
# [17] = at 5.0 µM (retest, dose inferred, filed as 0.5)
# [18] = at 50.0 µM (retest, dose inferred, filed as 5.0)
smiles,measurement,setting,value
c1c(N2CCOCC2)ssc1=[N+]1CCOCC1,growth inhibition,[1]; at 1.2 µM,0%
same,growth inhibition,[1]; at 3.7 µM,0%
same,growth inhibition,[1]; at 11.0 µM,-4%
same,growth inhibition,[1]; at 33.0 µM,-4%
same,growth inhibition,[1]; at 100.0 µM,-2%
same,growth inhibition,[2]; at 1.2 µM,-3%
same,growth inhibition,[2]; at 3.7 µM,-1%
same,growth inhibition,[2]; at 11.0 µM,0%
same,growth inhibition,[2]; at 33.0 µM,0%
same,growth inhibition,[2]; at 100.0 µM,-1%
same,growth inhibition,[3]; at 1.2 µM,1%
same,growth inhibition,[3]; at 3.7 µM,3%
same,growth inhibition,[3]; at 11.0 µM,3%
same,growth inhibition,[3]; at 33.0 µM,3%
same,growth inhibition,[3]; at 100.0 µM,5%
same,growth inhibition,[4]; at 1.2 µM,0%
same,growth inhibition,[4]; at 3.7 µM,2%
same,growth inhibition,[4]; at 11.0 µM,-1%
same,growth inhibition,[4]; at 33.0 µM,0%
same,growth inhibition,[4]; at 100.0 µM,1%
same,growth inhibition,[5]; at 1.2 µM,-3%
same,growth inhibition,[5]; at 3.7 µM,-2%
same,growth inhibition,[5]; [17],4%
same,growth inhibition,[5]; at 11.0 µM,-5%
same,growth inhibition,[5]; at 33.0 µM,-3%
same,growth inhibition,[5]; [18],1%
same,growth inhibition,[5]; at 50.0 µM,54.5%
same,growth inhibition,[5]; at 100.0 µM,-2%
same,growth inhibition,[6]; at 1.2 µM,0%
same,growth inhibition,[6]; at 3.7 µM,-2%
same,growth inhibition,[6]; [17],0%
same,growth inhibition,[6]; at 11.0 µM,-1%
same,growth inhibition,[6]; at 33.0 µM,-1%
same,growth inhibition,[6]; [18],3%
same,growth inhibition,[6]; at 50.0 µM,51.1%
same,growth inhibition,[6]; at 100.0 µM,1%
same,growth inhibition,[7]; at 1.2 µM,-1%
same,growth inhibition,[7]; at 3.7 µM,0%
same,growth inhibition,[7]; at 11.0 µM,3%
same,growth inhibition,[7]; at 33.0 µM,1%
same,growth inhibition,[7]; at 100.0 µM,-2%
same,growth inhibition,[8]; [17],4%
same,growth inhibition,[8]; [18],2%
same,growth inhibition,[8]; at 50.0 µM,69.1%
same,growth inhibition,[9]; at 1.2 µM,0%
same,growth inhibition,[9]; at 3.7 µM,4%
same,growth inhibition,[9]; at 11.0 µM,3%
same,growth inhibition,[9]; at 33.0 µM,2%
same,growth inhibition,[9]; at 100.0 µM,0%
same,growth inhibition,[10]; [17],-1%
same,growth inhibition,[10]; [18],7%
same,growth inhibition,[10]; at 50.0 µM,20.7%
same,growth inhibition,[11]; at 1.2 µM,0%
same,growth inhibition,[11]; at 3.7 µM,0%
same,growth inhibition,[11]; [17],-1%
same,growth inhibition,[11]; at 11.0 µM,1%
same,growth inhibition,[11]; at 33.0 µM,-2%
same,growth inhibition,[11]; [18],6%
same,growth inhibition,[11]; at 50.0 µM,51.5%
same,growth inhibition,[11]; at 100.0 µM,-2%
same,growth inhibition,[12]; at 1.2 µM,0%
same,growth inhibition,[12]; at 3.7 µM,-1%
same,growth inhibition,[12]; at 11.0 µM,0%
same,growth inhibition,[12]; at 33.0 µM,0%
same,growth inhibition,[12]; at 100.0 µM,1%
same,growth inhibition,[13]; at 1.2 µM,-1%
same,growth inhibition,[13]; at 3.7 µM,0%
same,growth inhibition,[13]; at 11.0 µM,0%
same,growth inhibition,[13]; at 33.0 µM,0%
same,growth inhibition,[13]; at 100.0 µM,-5%
same,growth inhibition,[14]; at 1.2 µM,0%
same,growth inhibition,[14]; at 3.7 µM,1%
same,growth inhibition,[14]; at 11.0 µM,3%
same,growth inhibition,[14]; at 33.0 µM,2%
same,growth inhibition,[14]; at 100.0 µM,-3%
same,growth inhibition,[15]; [17],2%
same,growth inhibition,[15]; [18],9%
same,growth inhibition,[15]; at 50.0 µM,82.7% (active)
same,growth inhibition,[16]; at 1.2 µM,-1%
same,growth inhibition,[16]; at 3.7 µM,-2%
same,growth inhibition,[16]; at 11.0 µM,-1%
same,growth inhibition,[16]; at 33.0 µM,-1%
same,growth inhibition,[16]; at 100.0 µM,-2%
